According to PubChem BioAssay:

Each compound was assayed on Sam68 (KHDRBS1) (assay: compounds binding KHDRBS1 protein – biochemical, small-molecule microarray, 635 nm fluorescence, primary screen (AID 1125;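 further: score merges 667 nm channel intensity with signal to noise over triplicate slides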)). Conditions: higher = more signal.
`COc1ccc(C(=O)Nc2ccc(CN3C(=O)[C@@]4(O[C@@H](CC(=O)N5CCC[C@H]5CO)[C@H]([Si](C)(C)c5ccc(OC)cc5)[C@H]4C)c4ccccc43)cc2)cc1` gave a composite z-score of 1.31. `CN1C(=O)C2C=CC(C(O)C3=C[C@H]4C[C@@H](C3)C4(C)C)N(Nc3ccccc3)C2C1=O` (stereo partly specified) was tested, and the composite z-score was 1.31. Work on `CS(=O)(=O)CCOC(=O)C1=CC(CCCO)=CC(c2ccc(CN3CCCC3)cc2)N(Cc2cc3c(cc2Br)OCO3)C=C1C(=O)OCCS(C)(=O)=O` (stereo unspecified) yielded a composite z-score of 1.31. In the case of `COC(=O)[C@@]1(Cc2ccc(OC)cc2)[C@H]2c3cc(C(=O)N4CCCC4)n(Cc4ccccc4)c3C[C@H]2CN1C(=O)c1ccccc1`, the composite z-score is reported as 0.846. With `C[N+](C)(C)CCCCNC(=O)[C@H]1C[C@H]2C(=O)N[C@@H](Cc3ccccc3)C(=O)N2[C@H]1c1ccc(O)cc1` the composite z-score was 0.247. `C[C@]1(C(=O)NC2CC2)c2ccccc2C(=O)N(Cc2cc(C(F)(F)F)cc(C(F)(F)F)c2)[C@H]1c1ccc(CO)cc1` showed a composite z-score of 1.32. `CCCC#C[Si](O[C@H](CC)c1cn([C@H](CO)Cc2ccccc2)nn1)(C(C)C)C(C)C` was tested, and the composite z-score was 0.838. `CC(=O)N1Cc2ccccc2C[C@@]2(COC(c3ccc(OCCCO)cc3)=N2)C1=O` gave a composite z-score of 1.3. Work on `CC(C)(C)OC(=O)CC[C@@]1(C(=O)NCCN2CCOCC2)N=C(c2ccc(OCCCO)cc2)O[C@@H]1c1ccccc1N=[N+]=[N-]` yielded a composite z-score of 1.33. `CN1C(=O)C2C=CC(C(O)c3ccccc3)N(Nc3ccccc3)C2C1=O` (stereo unspecified) gave a composite z-score of -0.0508. With `CC(=O)n1cc(C(O)C2C=CC3C(=O)N(C)C(=O)C3N2Nc2ccccc2)c2ccccc21` (stereo unspecified) the composite z-score was 1.11.
